Six1-Eya2 blk – inhibitors of human Six1/Eya2 interaction; Q15475+O00167; AlphaScreen GST-Six1/His-Eya2 binding, biochemical; stronger effect = lower value; activity change, % (concentration not given with the values); 360,000 tested, 0.56% active; AID 651725; in the data active means activity change below about -65%; inconclusive means mostly about -30% to -63%
Target sequence (O00167 whole entry, looked up): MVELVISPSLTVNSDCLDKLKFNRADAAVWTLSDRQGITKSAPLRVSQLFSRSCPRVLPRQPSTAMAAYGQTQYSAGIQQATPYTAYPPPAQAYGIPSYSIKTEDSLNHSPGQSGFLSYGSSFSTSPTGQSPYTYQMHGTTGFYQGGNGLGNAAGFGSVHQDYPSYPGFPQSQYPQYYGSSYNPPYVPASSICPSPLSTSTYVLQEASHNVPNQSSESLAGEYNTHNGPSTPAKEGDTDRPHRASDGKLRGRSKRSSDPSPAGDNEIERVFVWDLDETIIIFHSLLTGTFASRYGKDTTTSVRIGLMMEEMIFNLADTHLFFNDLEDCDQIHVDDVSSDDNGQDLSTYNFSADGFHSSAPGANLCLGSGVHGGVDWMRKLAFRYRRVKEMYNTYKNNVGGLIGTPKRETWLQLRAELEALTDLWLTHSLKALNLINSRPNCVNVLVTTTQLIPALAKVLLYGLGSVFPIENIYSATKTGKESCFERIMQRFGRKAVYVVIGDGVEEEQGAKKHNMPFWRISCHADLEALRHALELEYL
Target sequence (Q15475 whole entry, looked up): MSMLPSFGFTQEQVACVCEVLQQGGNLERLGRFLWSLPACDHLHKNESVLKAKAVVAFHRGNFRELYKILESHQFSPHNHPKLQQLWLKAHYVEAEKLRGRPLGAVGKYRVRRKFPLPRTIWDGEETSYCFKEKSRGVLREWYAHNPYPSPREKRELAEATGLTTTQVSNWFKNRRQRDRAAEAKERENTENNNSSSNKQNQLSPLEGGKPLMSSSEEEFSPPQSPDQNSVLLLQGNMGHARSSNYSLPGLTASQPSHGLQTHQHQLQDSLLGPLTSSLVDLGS
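AlphaScreen luminescence read after one hour at 37 °C in darkness. Pin-transferred compounds met GST-Six1 and His-Eya2 protein (5X stock 250 nM/500 nM) plus glutathione donor and Ni-chelate acceptor beads (5X, 50 ug/mL).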
IL-1B inflam inh – blocks inflammasome-driven IL-1 beta release; activity change, % at 57.5 µM; THP-1 LPS/ATP IL-1B secretion, AlphaLISA, 16 h; stronger effect = lower value; 360,000 tested, 4.7% active; AID 743279; in the data active means activity change below about -50%; inconclusive means mostly about -30% to -49%
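THP-1 cells pretreated 1 hr with compounds (up to 57.5 uM final), then stimulated with LPS (250 ng/mL final) plus ATP (1.25 mM final); secreted IL-1B measured by AlphaLISA after 16 hr, decreased signal indicating inhibition.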
DT40 TDP1 no CPT – qHTS for Inhibitors of human tyrosyl-DNA phosphodiesterase 1 (TDP1): qHTS in cells in absence of CPT; DT40 Tdp1-/- hTDP1 cells, no CPT, ATP luminescence, 48 h; Potency, µM (doses to about 46.2 µM), without a hit: top-dose activity change, negative = growth inhibition, hits mostly inhibitors; 420,000 tested, 15% active; further: potency means the concentration at half of the fitted maximal effect; nearly all actives have a fitted effect of over 55% in size
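Chicken DT40 Tdp1-/- cells stably complemented with human TDP1 were seeded at 400 cells/well with DMSO in place of 20 nM camptothecin. After compound pinning, cells grew at least 48 hr at 37 °C; viability read by CellTiter-Glo luminescence.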
TDP1 inh – blocks human tyrosyl-DNA phosphodiesterase 1 | Q9NUW8 | recombinant TDP1, AlphaScreen DNA substrate cleavage | Potency, µM (series often up to 130 µM), for inactives: at the top dose activity change, negative = inhibition, most hits filed as inhibitors | 350,000 tested, 0.28% active | AID 485290; further: potency means the concentration at half of the fitted maximal effect; nearly all actives have a fitted effect of over 40% in size
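Signal: AlphaScreen proximity between streptavidin donor and anti-FITC acceptor beads on intact substrate. Reaction: Tdp1 1 nM, substrate 15 nM final, 5 min RT after 15 min compound preincubation.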
DT40 TDP1 CPT – DT40-hTDP1 cell growth loss with CPT; AID 686979; 420,000 tested, 12% active; chicken DT40 Tdp1-/-;hTDP1 cells + 20 nM CPT, ATP luminescence, 48 h; Potency, µM (series often up to 46.2 µM), inactives show at the highest dose activity change, negative = growth inhibition, actives largely listed as inhibitors; further: potency means the concentration at half of the fitted maximal effect; nearly all actives have a fitted effect of over 55% in size
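Chicken DT40 Tdp1-/- cells stably complemented with human TDP1 were seeded at 400 cells/well in medium containing 20 nM camptothecin, exposed to pin-transferred compounds, and grown at 37 °C for at least 48 hr. Viability was read as ATP luminescence.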
CtBP-E1A blk – inhibitors of CtBP/E1A interaction | AlphaScreen GST-E1A/His-CtBP binding, 1536-well; stronger effect = lower value | activity change, % (test concentration not listed) | 340,000 tested, 0.49% active; in the data active means activity change below about -65%; inconclusive means mostly about -30% to -63%
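GST-E1A and His-tagged CtBP (125 nM each as 5X stock) were preincubated with pin-transferred compound for 2 h at 37 °C in the dark, then glutathione donor and nickel acceptor beads were added for 1 h before AlphaScreen reading.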
Numbers without * were called inactive; ? = inconclusive; · = not tested or not shown; [ ] = remark or other dose. This is a sample that favours compounds with a hit; in the whole collection about 18% have one here. Unless noted, the call rests on the fitted dose curve; in most records, active means well fitted curve in the direction sought with a large enough effect; inconclusive means small, poorly fitted or top-dose-only effect, or another doubt; inactive means no such curve, though single readings can be large; an effect the other way counts as inactive or inconclusive. On the % scale 0 is the no-effect control and ±100 the full control effect.

SMILES	Six1-Eya2 blk	IL-1B inflam inh	DT40 TDP1 no CPT	TDP1 inh	DT40 TDP1 CPT	CtBP-E1A blk
CCn1c(SCC(=O)N2CCCC2)nc2ccccc21	-1.1	-1.5	17.0%	2.7%	-6.8%	8.6
O=[N+]([O-])c1cc2c(cc1[N+](=O)[O-])OCCOCCOCCOCCO2	-2.5	-85.7*	-1.7%	2.5%	-21.9%	-2.7
NC(=O)c1ccc(NC(=O)c2ccc(CN3CCOCC3)cc2)cc1	2.6	-11.5	-3.2%	-0.7%	0.5%	-2.2
CCOc1ccc(-c2c(=O)n(OCc3ccccn3)c3ccccc3[n+]2[O-])cc1	0.2	-29.8	11.6µM*	4.0%	20.6µM*	2.1
Cc1ccccc1-c1nc(Cc2ccc(Cl)cc2)no1	91.0	-4.4	-7.9%	-1.1%	1.2%	78.3
O=C(COC(=O)c1nc(Cl)c(Cl)c(Cl)c1Cl)NCc1ccccc1	-11.5	-88.8*	-15.7%	-0.7%	?	-19.8
O=C(Cn1c(O)c(/C=C2\C=Nc3ccc(Br)cc32)sc1=O)N1CCCC1	-6.9	?	?	7.5%	20.6µM*	-2.6
CCOC(=O)c1sc2ncnc(N3CCN(C(=O)OCC)CC3)c2c1C	3.9	?	?	3.3%	14.6µM*	2.5
N#Cc1ccc(CSc2nnc(NC(=O)C3CCCO3)s2)cc1 (stereo not given)	23.1	44.4	-23.6%	4.2%	-21.2%	0.0
COc1ccccc1CN(Cc1cc2c(C)ccc(C)c2[nH]c1=O)Cc1nnnn1Cc1ccco1	-5.8	-70.4*	18.4µM*	3.3%	23.1µM*	10.3
Cc1cccc(C(=O)NNS(=O)(=O)c2ccccc2[N+](=O)[O-])c1	12.1	-11.7	-9.5%	-4.4%	-1.7%	7.2
COc1cc(NS(C)(=O)=O)ccc1Cc1c2ccccc2nc2ccccc12	·	·	0.164µM*	12.8%[56.1 µM]	0.082µM*	·
O=C(COc1ccc2c(c1)OCO2)NC12CC3CC(CC(C3)C1)C2	-13.6	-28.2	?	7.7%	?	-4.3
CC(=O)NC(CC(=O)NCC(=O)Nc1ccc(F)c(F)c1)c1ccccc1 (stereo not given)	1.9	22.6	-15.6%	6.1%	?	3.8
Cc1cccc(C)c1-n1c(C)cc(/C=N\Nc2ccc([N+](=O)[O-])cn2)c1C	?	-22.0	14.6µM*	3.8%	?	?
CCc1c(C)c(C#N)c2nc3ccccc3n2c1NC	6.1	14.7	-4.8%	·	9.8%	-13.9
COc1cc(N)ccc1Nc1c2ccccc2nc2ccccc12	?	-24.0	1.46µM*	·	0.82µM*	?
COc1cc(CNCc2cccc3ccccc23)cc(OC)c1	-26.8	8.4	?	6.9%	?	·
COc1ccccc1-c1c(C#N)c(N)nc2c1CCc1ccccc1-2	40.1	63.5	6.51µM*	-1.1%	6.51µM*	34.8
CC(C)c1nc2oc3c(NCC4CCCO4)ncnc3c2c2c1CCC2 (stereo not given)	-0.7	-11.1	16.4µM*	4.0%	25.9µM*	2.5
CC(=O)Nc1cccc(-c2ccnc3c2CC(C)(C(=O)NCc2ccncc2)O3)c1 (stereo not given)	-4.5	0.0	18.4µM*	·	20.6µM*	1.4
NS(=O)(=O)OCC1CCCCC1	0.2	46.2	-9.0%	·	-7.5%	2.8
CCOC(=O)c1sc2ncn(CC(=O)Nc3ccc(N(C)C)cc3)c(=O)c2c1C	·	·	-1.9%	-2.9%	-7.4%	·
Cc1ccc(N2CCN(C(=O)c3cnn(-c4ccc(C)c(C)c4)c3C3CCNCC3)CC2)c(C)c1	·	·	6.51µM*	-3.2%	6.51µM*	·
Cc1nn(-c2ccc(F)cc2)c(-n2cccc2)c1C(=O)N1CCN(c2ccc(F)cc2)CC1	·	·	·	2.8%	·	·
SMILES	Six1-Eya2 blk	IL-1B inflam inh	DT40 TDP1 no CPT	TDP1 inh	DT40 TDP1 CPT	CtBP-E1A blk
Cc1cccc(C)c1NC(=O)C(c1ccc(C#N)cc1)n1c(=O)c(-c2ccccc2)nc2ccccc21 (stereo not given)	-16.9	-50.1*	?	·	-4.6%	?
CCCCCNC(=O)c1ccc2c(c1)ncn2-c1ccc(OC)cc1	-7.8	?	?	·	-11.3%	?
O=C(CCCn1cc([N+](=O)[O-])cn1)Nc1ccc2c(c1)OCO2	3.8	1.9	-16.9%	4.5%[0.0935 µM]	-16.0%	-1.6
CN(C)c1ccc(NS(=O)(=O)c2ccc(Cl)cc2)cc1	?	-1.2	?	0.0%	18.4µM*	-17.9
Cc1ccc(NC(=O)CSc2nccn2Cc2ccco2)cc1Cl	·	·	?	3.3%	?	·
CCOC(=O)c1c(NC(=O)CN2C(=O)NC3(CCCCC3)C2=O)sc(C)c1-c1ccc(C)cc1	3.5	-2.2	20.6µM*	5.5%	18.4µM*	-0.9
CN1c2ccsc2/C(=N/NC(=O)c2c(F)cccc2F)CS1(=O)=O	1.6	12.2	-13.2%	9.4%	-14.2%	2.0
COC(=O)C1=C(C)N(Cc2ccccc2)C(=NCc2ccccc2)N[C@H]1c1cccc(F)c1	-3.9	0.0	8.2µM*	·	16.4µM*	-0.4
COc1ccc2sc(-c3ccccc3OC)c(-c3ccc(OCCN(C)C)cc3)c2c1	-26.4	?	20.6µM*	5.0%[56.1 µM]	16.4µM*	-26.7
CCC(=O)OC1CSc2nc3ccccc3n2C1 (stereo not given)	2.8	3.7	-4.4%	-2.0%	-26.3%	1.5
CCOc1ccc(/C=C2\SC(=S)N(N3C(=O)C4CC4C3=O)C2=O)cc1 (stereo not given)	-4.4	5.7	-22.1%	6.9%	-0.1%	6.9
CCOC(=O)CSc1nnc(NC(=O)CN2CCN(C=O)CC2)s1	3.5	29.3	29.2%	·	1.4%	5.4
CCN(CC(=O)Nc1ccccc1C(F)(F)F)C(=O)c1cc2c(s1)CCCCC2	7.4	-53.2*	23.1µM*	·	?	1.7
CCCn1c(CN2CCN(C(=O)OCC)CC2)nc2c1c(=O)n(C)c(=O)n2C	0.6	39.6	5.17µM*	·	8.2µM*	4.4
COc1ccc(-c2cn3c(n2)sc2cc(C(=O)NCC(C)c4ccccc4)ccc23)cc1 (stereo not given)	·	·	5.8µM*	0.0%	?	·
